Experimental data taken from PubChem BioAssay (NCI).
About 79,000 compounds went through this panel and 15% of them were active in at least one assay; those are over-represented in the sample as a whole. Values without a mark were called inactive. Active and inactive are the calls of the source. No stated cut-off is given here; in the data, active means growth inhibition above about 70%; inactive means the rest.

How the values were obtained:
[1] = NCI Yeast Anticancer Drug Screen. Data for the rad50 strain (AID 155);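 further: 0% = growth of vehicle-only cultures of the same strain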; settings: S. cerevisiae rad50 strain growth inhibition, active compounds read high
In short: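 Genetically altered yeast (DNA repair pathway); compound treatment; growth inhibition vs vehicle ctrl.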

[2] = NCI Yeast Anticancer Drug Screen. Data for the mec2-1 strain (AID 157); settings: S. cerevisiae mec2-1 strain, active compounds read high
In short: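 Each compound was tested on mec2-1 yeast, a strain altered in DNA damage repair or cell cycle control. Growth inhibition is reported relative to vehicle.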

[3] = NCI Yeast Anticancer Drug Screen. Data for the sgs1 mgt1 strain (AID 161);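 further: 0% = growth of cultures given vehicle only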; settings: S. cerevisiae sgs1 mgt1 strain, active compounds read high
In short: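 Genetically altered yeast, compound exposure, growth inhibition relative to vehicle.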

[4] = NCI Yeast Anticancer Drug Screen. Data for the cln2 rad14 strain (AID 165);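 further: 0% = growth equal to vehicle treated cultures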; settings: S. cerevisiae cln2 rad14 strain, active compounds read high
In short: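 Test compounds were added to cln2 rad14 yeast cultures; inhibition of growth was then determined by comparison with vehicle treatment.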

[5] = NCI Yeast Anticancer Drug Screen. Data for the bub3 strain (AID 167); settings: S. cerevisiae bub3 mutant strain, active compounds read high
In short: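 Yeast carrying a defined mutation is treated with each compound, and growth is compared with that of vehicle-exposed cells to give inhibition.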

[6] = NCI Yeast Anticancer Drug Screen. Data for the mlh1 rad18 strain (AID 175); settings: S. cerevisiae mlh1 rad18 strain growth inhibition, active compounds read high
In short: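 Inhibition values reflect reduced growth of mutant yeast versus vehicle-treated controls following compound exposure; the mutations affect DNA damage repair.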

[7] = at 5.0 µM (retest, dose inferred, filed as 0.5)
[8] = at 50.0 µM (retest, dose inferred, filed as 5.0)

| SMILES | growth inhibition [1, 7] | growth inhibition [1, 8] | growth inhibition ([1]; at 50.0 µM) | growth inhibition [2, 7] | growth inhibition [2, 8] | growth inhibition ([2]; at 50.0 µM) | growth inhibition [3, 7] | growth inhibition [3, 8] | growth inhibition ([3]; at 50.0 µM) | growth inhibition [4, 7] | growth inhibition [4, 8] | growth inhibition ([4]; at 50.0 µM) | growth inhibition [5, 7] | growth inhibition [5, 8] | growth inhibition ([5]; at 50.0 µM) | growth inhibition [6, 7] | growth inhibition [6, 8] | growth inhibition ([6]; at 50.0 µM) |
| --- | --- | --- | --- | --- | --- | --- | --- | --- | --- | --- | --- | --- | --- | --- | --- | --- | --- | --- |
| CCOC(=O)C(=N\Nc1c(C)cccc1C)/C(C)=N\NC(N)=S | -17% | 15% | 64.7% | -7% | 25% | 32.6% | 7% | 45% | 58.2% | -13% | -9% | 54.8% | -3% | 4% | 51.5% | 11% | 42% | 69.2% |
| O=C(CC(c1cccnc1)C(C(=O)c1ccc(Cl)cc1)C(CC(=O)c1ccc(Cl)cc1)c1cccnc1)c1ccc(Cl)cc1 (stereo not given) | 80% (active) | 92% (active) | 59.3% | 48% | 95% (active) | 65.2% | 56% | 96% (active) | 52.2% | 32% | 96% (active) | 36.9% | 11% | 92% (active) | 30.8% | 63% | 93% (active) | 87.1% (active) |
| CNC(=O)OCc1c(COC(=O)NC)c2n(c1C)-c1ccccc1CCC2 | 23% | 35% | 85.8% (active) | 11% | 70% (active) | 89.6% (active) | 38% | 75% (active) | 90% (active) | 38% | 56% | 88.9% (active) | 50% | 77% (active) | 87.5% (active) | 15% | 43% | 87.6% (active) |
| CCCCCC(O)C(C)CO (stereo not given) | 1% | -3% | 12.8% | -2% | -3% | -7.6% | -2% | -4% | -4.2% | -7% | -4% | 42.9% | 0% | -1% | 0.9% | -1% | -1% | 14.4% |
| CC1=C(C#N)C(=O)N(C)C(=O)C1(Cl)Cl | -2% | -12% | -1.3% | 0% | -2% | -8.1% | 1% | -3% | -7.45% | 0% | -12% | 14.6% | 3% | 4% | 5.05% | 1% | -3% | 9.45% |
| Cc1cc(Br)ccc1NC(=O)/C=C/C(=O)O | -23% | -36% | 0.1% | -24% | -5% | 4.25% | -17% | -4% | 17.4% | 10% | 22% | 7.15% | -4% | -13% | 20.2% | 0% | -16% | 1.25% |
| CCO/N=C1\CCCCC1SS(=O)(=O)O (stereo not given) | -5% | 11% | 40.5% | 7% | 17% | -14.1% | -6% | 20% | 31.8% | 0% | 7% | 15.2% | 5% | 22% | 8.2% | -1% | 4% | 31.9% |
| Cc1c(O)c(Br)c(Br)c(Br)c1Br | 82% (active) | 94% (active) | 95.5% (active) | 78% (active) | 97% (active) | 87.1% (active) | 81% (active) | 96% (active) | 96.1% (active) | 93% (active) | 96% (active) | 94.7% (active) | 84% (active) | 96% (active) | 93% (active) | 87% (active) | 95% (active) | 94.1% (active) |
| COC(=O)C1(C)CCc2c(ccc3cccc(OC)c23)C1=O (stereo not given) | 0% | 99% (active) | 1.65% | 0% | 98% (active) | 21% | 2% | 98% (active) | 66.9% | -9% | 97% (active) | -3.75% | 20% | 99% (active) | 86.8% (active) | 1% | 99% (active) | 44.5% |
| CCCCCCCCCCCCCCCCN1CCSCC1 | 39% | 98% (active) | 98.3% (active) | 45% | 99% (active) | 99% (active) | 65% | 99% (active) | 98.9% (active) | 23% | 99% (active) | 98.7% (active) | 36% | 99% (active) | 99% (active) | 69% | 99% (active) | 98.7% (active) |
